The whole screen tested about 200,000 compounds, of which about 25 (0.01%) were called active. About 23% were inconclusive and are not listed. The call rests on the fitted dose curve; in most records, active means well fitted inhibition curve with a large enough effect in the signal ratio, with a control signal flat (not every such curve was filed as active); inconclusive means small, poorly fitted or top-dose-only effect, or effect the other way, or a change in a side signal; inactive means flat fitted curve, though single readings scatter; the % refers to the signal ratio. Many of the other results were omitted from the sample, so actives are more common in it than they were.
assay: qHTS Assay for Modulators of Lamin A Splicing; conditions: HeLa LMNA splicing GFP/RFP minigene ratio, 48 h; series mostly up to 46 µM
Text: NCGC Assay Overview: Hutchinson-Gilford Progeria Syndrome (HGPS) is a pediatric premature aging disease caused by a spontaneous mutation in the lamin A/C (LMNA) gene. The mutation activates a cryptic splice site in the LMNA pre-mRNA which results in production of a pre-lamin A protein that cannot be processed properly. The mutant protein accumulates in the nucleus and negatively affects numerous cellular functions. Correction of the splicing defect in HGPS patient cells using a targeted oligonucleotide (exo11) leads to reversal of the cellular disease phenotypes. To identify small molecule modulators of aberrant LMNA splicing, a homogenous assay was constructed in HeLa cells that used a GFP containing minigene to report on correction of aberrant splicing in lamin A and a RFP (DsRed2) to report on cell viability, uniformity and nonspecific effects on the assay signal. This assay was adapted to laser-scanning microplate cytometry (Acumen, TTP Labtech) where miniaturization of the assay to a 1,536-well plate format was possible. References: Bowen, W. P.; Wylie, P. G. Application of Laser-Scanning Fluorescence Microplate Cytometry in High Content Screening. Assay Drug Dev Technol 2006;4:209-221. Scaffidi P, Misteli T. Reversal of the cellular phenotype in the premature aging disease Hutchinson-Gilford progeria syndrome. Nat.
NCGC Assay Protocol Summary: Reagents/Controls: Stable clones expressing DsRed2 and lamin A-EGFP were generated by Cell and Molecular Technologies in S3 HeLa cells. HeLa cells were prepared for the assay when they were 70-90% confluent. The cells were counted and resuspended in Opti-MEM I (no phenol red; Gibco), 2% FBS, 1% penicillin/ streptomycin (Gibco) at concentration of 120 cells/uL concentration. The suspension was passed through a Falcon basket filter with pore size 40um (Beckton Dickson). Control titrations: column […] 1536-well plate contained a sixteen point titration (1:2 dilutions) in duplicate of ancitabine (Sigma: A8598) beginning at 40 uM final concentration. Column 2 contained a sixteen point titration (1:2 dilutions) of cycloheximide beginning at 1.4 mM final concentration. Column 3 contained ancitabine at 40 uM and column 4 contained was the vehicle control (0.5% DMSO final concentration). Assay Steps: 5 uL of HeLa cells were plated in Aurora LoBase black clear bottom (cyclic-olefin polymer) 1536-well plates at a final density of 600 cells/well. Controls and library compounds were added with a 1536-well pin array using the Kalypsys pin-tool. The plates were then incubated for 48 hrs in a cell-culture incubator (37 °C; 5% CO2, 98% humidity). Following incubation the plates were read on the Acumen Explorer using the 488 nm laser. Data was collected on objects between 10 and 100 um in size. Cell objects were defined by a 15 um width x 10 um depth filter. The ratio of the total object intensity in PMT1 (500-530 nm emission; GFP) over PMT3 (575-640 nm emission; RFP) was calculated for analysis. Keywords: NIH Roadmap, MLSCN, MLI, MLSMR, qHTS, NCGC, lamin A, Progeria, RNA splicing.
On the % scale 0 is the no-effect control and ±100 the full control effect.

Ratio change, negative = inhibition, inactive:
Cc1cc(NC(=O)CSc2nc3c(cc2C#N)CCCCC3)no1, Fc1ccccc1N=C1Nc2cccc3cccc1c23, COc1ccc(NC(=O)c2ccccc2CC[N+](=O)[O-])cc1, CCN(Cc1ccccc1)S(=O)(=O)c1ccc2c(c1)CCCN2C(C)=O, Cc1cccc(NC(=O)c2ccc(F)c(S(=O)(=O)N(C)C3CCCCC3)c2)c1, Cc1nc(N2CCC(C)CC2)c2c(C)c(C(=O)Nc3cc(F)ccc3C)sc2n1 11.2% [at 9.22 µM], COCCN(C(=O)c1ccccc1F)c1c(N)n(Cc2ccccc2)c(=O)[nH]c1=O, CCOC(=O)c1sc(=NC(=O)/C=C/c2cccs2)n(C)c1C 2.93% [at 9.22 µM], CC1(C)OC(=O)C(=CSc2ccc(C(C)(C)C)cc2)C(=O)O1, CCc1ccc(C2C(C(=O)Nc3ccccc3)=C(C)Nc3c(C(=O)Nc4ccc(C)cc4)cnn32)cc1 (stereo not drawn), Cc1cccc(Cn2c(CN3CCC(C(=O)NCc4ccccc4Cl)CC3)cc3ccccc32)c1, O=C(Nc1ccc(Br)cn1)c1ccc([N+](=O)[O-])cc1Cl, COc1ccc(CNC(=O)COCc2cc(-c3cccs3)on2)cc1OC, Cc1nc(N2CCCCC2)sc1C=O, COc1ccc(CCNC(=O)c2ccc(CSCc3ccc(C)cc3)o2)cc1OC, Cc1ccc(S(=O)(=O)CC(=O)Nc2c(C)n(C)n(-c3ccccc3)c2=O)cc1, Cc1csc(CN(C)C(=O)CC2C(=O)NCCN2CC(C)(C)C)n1 (stereo not drawn), CC(=O)c1sc(NC(=O)C2=NN(c3ccccc3)C(=O)CC2)nc1C, CCOc1ccc(NC(=O)C(CC(C)C)N2Cc3ccccc3C2=O)cc1 (stereo not drawn), O=C(N/N=C\c1cc(Br)c(Br)o1)C1COc2ccccc2O1 (stereo not drawn), COc1ccc(Br)cc1/C=N/Nc1ccc(Cl)c(C(=O)O)c1, Cc1nc([N+](=O)[O-])cn1CC(=O)Nc1ccc2c(c1)OCO2, CC(=O)c1ccc(NC(=O)CSc2c(C(C)C)cnc3c2c(=O)n(C)c(=O)n3C)cc1, COCCCNC(=S)NCCNc1nc2cc(C)c(C)cc2cc1C#N, CCOC(=O)c1cccc(NC(=O)c2cc(S(=O)(=O)N3CCCC(C)C3)cn2C)c1 (stereo not drawn), COc1ccc(NC(=O)c2sc3nc(-c4cc5cccc(OC)c5oc4=O)[nH]c(=O)c3c2C)cc1, COc1ccc(C(=O)OCC(=O)NCC2CCCO2)cc1[N+](=O)[O-] (stereo not drawn), C/C(CC(=O)N1CCN(C=O)CC1)=N\NC(=O)c1ccc(Br)cc1, Cc1cccc(C)c1NC(=S)N(Cc1cccnc1)Cc1ccccc1Cl 17.6% [at 9.22 µM], O=C(COc1ccc(-c2ccccc2)cc1)NN=C1CCCC1, O=C(Nc1ccc2nc(SCCOc3ccccc3Cl)sc2c1)c1ccco1, CCc1ccc(NS(=O)(=O)c2ccc3[nH]cc(C(=O)NCCc4cccc(C)c4)c(=O)c3c2)cc1, CCOC(=O)c1c(C)oc2nc(C)nc(N3CCN(c4ccc(OC)cc4)CC3)c12, Cc1csc(NC(=O)Nc2ccccc2[N+](=O)[O-])n1, CC12CN(NC(=O)c3ccc(Cl)cc3)C3(C#N)CC1CCC23C (stereo not drawn), Cc1ccc(C)c(-n2nnnc2SCC(=O)c2c(N)n(C)c(=O)n(C)c2=O)c1 -17.5% [at 9.22 µM], Cc1onc(-c2ccccc2)c1C(=O)Nc1ccccc1C#N 9.17% [at 46.1 µM], CN(C)S(=O)(=O)c1ccc(NC(=O)COC(=O)Cn2[nH]c(=O)c3ccccc3c2=O)cc1, Cc1ccccc1CN1C(=O)c2ccccc2Sc2ccc(C(=O)NCCCN3CCOCC3)cc21, CC(C(=O)N=Nc1c(O)n(C)c2ccc(Br)cc12)n1cnc2ccccc2c1=O (stereo not drawn), Cc1ccc(/C([O-])=C(/C(=S)NCc2ccco2)[n+]2ccccc2)cc1[N+](=O)[O-], CC(C)C(=O)Nc1ccc2oc(=O)ccc2c1, Cc1ccc(NC(=O)Cn2c(=O)n(CCC(=O)NC3CCN(Cc4ccccc4)CC3)c(=O)c3ccccc32)cc1, C/C(CC(=O)Nc1ccc(C)cc1C)=N\NC(=O)C(C)C, COc1cc(Cl)c(C)cc1Nc1nnc(-n2nc(C)cc2C)c2ccccc12, Cc1ccccc1N1C(=O)C(Oc2ccc(Cl)cc2)C1CNCC1CCCO1 (stereo not drawn), O=C(CCC(=O)N1CCCC1)Nc1ccc([N+](=O)[O-])cc1, CC(C)(C)NC(=O)Cn1cnc2cc([N+](=O)[O-])ccc2c1=O, CCCCCN(C(=O)NC(=O)Nc1cccc(C)c1C)S(C)(=O)=O, COc1ccccc1NC(=O)C1=C(C)Nc2nc(SCC(=O)c3ccc(C)cc3)nn2C1c1ccccc1C (stereo not drawn), Cc1cccc(NC(=O)N2CCC(CN3CCc4ccccc4C3)CC2)c1C, CC1CCCCN1CCCNC(=O)Cn1ncc2c([nH]c3ccccc32)c1=O (stereo not drawn), O=Cc1ccc(Oc2cccc(C(F)(F)F)c2)nc1, COc1ccc(-c2cn3cccnc3n2)cc1, Cc1ccccc1C(=O)Nc1ccc(N2CCCCCC2)cc1, CSc1ccc(S(=O)(=O)NC2CCCCC2)cc1, COc1cc(OC)cc(C(=O)NCCc2csc3nc(-c4ccccc4F)nn23)c1, CC(=O)Nc1cccc(NC(=O)c2c(-c3ccccc3)noc2C)c1 -4.51% [at 46.1 µM], CC(=O)NC(Cc1ccc(F)c(F)c1)C(=O)NC1CCN(c2nnnn2-c2ccccc2)CC1 (stereo not drawn), OC(COc1ccc(CN2CCSCC2)cc1)CN1CCCCC1 (stereo not drawn), O=C(C1COc2ccccc2O1)N(Cc1cccnc1)c1nc2c(F)cc(F)cc2s1 (stereo not drawn), COc1cccc(NC(=O)CS(=O)(=O)c2cn(CC(=O)N3CCOCC3)c3ccccc23)c1 10.8% [at 9.22 µM], Cc1ccc(NC(=O)CNCc2ccccn2)cc1S(=O)(=O)N(C)C, COc1ccc(N(CC(=O)NC2CCCC2)C(=O)CS(=O)CC(=O)Nc2ccc3c(c2)OCO3)cc1 (stereo not drawn), COc1cc(/C=N/Nc2ccc(C)cc2)cc(Br)c1O, Cc1cc(C)c2c(NC(=O)C3CC3)nn(C)c2n1, COc1cccc(C(O)Cc2nc3ccccc3n2C)c1OC (stereo not drawn), COc1ccc(Cc2n[nH]c(=S)n2NC(=O)Nc2ccc(C)cc2)cc1, COc1cccc(N2CCN(C(=O)CCCCCn3c(=O)[nH]c4ccccc4c3=O)CC2)c1, CC(C)CCN(C(=O)Nc1ccc(Cl)c(Cl)c1)C(C)c1cccs1 (stereo not drawn), Cc1cnc(C(=O)OCC(=O)N2CCc3ccccc32)cn1 1.94% [at 9.22 µM], COc1ccc2ncc3c(-c4ccc(C)c(C)c4)nn(CC(=O)NC4CCCC4)c3c2c1, COc1c(C=O)c(CCN(C)C(=O)c2ccc(F)cc2)cc2c1OCO2, CC1(C)CC(=O)c2cnc3nc4ccccc4n3c2C1, Cc1nccn1CCCNC(=O)CC1C(=O)NCCN1Cc1ccc(Cl)c(F)c1 (stereo not drawn), CC(=O)NCC(=O)N1CCCC(C(=O)c2ccc3c4c(cccc24)CC3)C1 (stereo not drawn), CN1CCN(C(CNC(=O)c2ccccc2F)c2ccc3c(c2)OCO3)CC1 (stereo not drawn), Cc1c(Cl)cccc1NC(=S)N(Cc1ccccc1)Cc1cccnc1, Cc1ccc(C2CC(c3cccc(NS(C)(=O)=O)c3)=NN2S(C)(=O)=O)cc1 (stereo not drawn) -2.59% [at 9.22 µM], COC(=O)CCC(=O)N1CCCC(CO)(Cc2ccccc2)C1 (stereo not drawn), OCC1(CCOc2ccccc2)CCN(Cc2cn[nH]c2-c2ccccc2)CC1, CSc1nc2c(c(=O)[nH]1)C(c1cccc(Cl)c1Cl)CC(=O)N2 (stereo not drawn) -8.67% [at 9.22 µM], Cc1nnc(SCC(=O)NNC(=O)c2ccc(Cl)cc2)n1CC1CCCO1 (stereo not drawn), CN1CCN(/N=C2/C(=O)Nc3ccc([N+](=O)[O-])cc32)CC1, CCOC(=O)c1cnc2[nH]c3ccccc3n2c1=O, Cc1c(-c2cccc(NC(=O)C(C)(C)C)c2)nc2ncccn12, CN(C(=O)CSc1nncc2ccccc12)C1CCCCC1, Cc1cccc(OCCC(=O)Nc2cc(S(=O)(=O)N3CCCCC3)ccc2N2CCOCC2)c1, CCOc1ccccc1/C=N/NC(=O)CNC(=O)COc1ccccc1, CCOc1ccccc1N1CCN(C(=O)COc2ccc3c(C)cc(=O)oc3c2)CC1, CN(C)S(=O)(=O)N1CCN(c2ccc([N+](=O)[O-])cc2)CC1 10.9% [at 9.22 µM], CCOc1ccc(Nc2ncnc3scc(-c4ccc(OC)cc4)c23)cc1, Cc1cccc(Oc2c([N+](=O)[O-])c(=O)n(C)c3ccccc23)c1, O=C(Oc1cccc(NC2=NS(=O)(=O)c3ccccc32)c1)c1ccncc1, O=C(Nc1nnc(S(=O)(=O)N2CCOCC2)s1)c1cccc(Br)c1, COc1ccc(CNC(=O)C2=Cc3cccc(OC)c3OC2)cc1OC, O=C(NCCCN1CCOCC1)c1ccccc1NS(=O)(=O)c1ccc(F)cc1, CC1CCN(C(=S)c2cccc([N+](=O)[O-])c2)CC1, CCN(CC)c1nn2c(=O)c(C(=O)NCCc3ccccc3)cnc2s1, COCC(C)NCc1cc(Br)ccc1OC (stereo not drawn), O=C1CCC/C(=N\NC(=O)NC2CCCCC2)C1, CC1(C)CC(CNCCC(c2ccc(F)cc2)c2ccco2)CCO1 (stereo not drawn), COc1ccc(NC(=O)CSc2nnc(-c3ccccc3F)n2C2CC2)cc1S(N)(=O)=O, Cc1ccc(Cl)cc1N1CCN(C(=O)c2cnc3c(-c4ccc(F)cc4)c(C)nn3c2C)CC1, CC1CCC(NS(=O)(=O)c2ccc3c(c2)n(C)c(=O)c(=O)n3C)CC1 (stereo not drawn), Cc1ccccc1Nc1nc(N)nc(CSc2nnc3ccccn23)n1, CN(Cc1ccccn1)Cc1nc(-c2ccc(Cl)cc2)no1, Cc1ccc(S(=O)(=O)NC(=O)N2CCCN(Cc3ccc(F)cc3)CC2)cc1

Reference: PubChem BioAssay AID1487 (National Center for Advancing Translational Sciences (NCATS), 2009)
